Rows were chosen to be rich in hits. Some 5.2% of all compounds tested hit in one or more screens of this group.
Tau fibril FP = blocks human tau fibril formation measured by polarization | 0.39% of 280,000 active | K18 P301L tau heparin fibrillization, Alexa594 FP, 6 h | P10636 | AID 1468 | Potency, µM (titrated, usually from 57.7 µM), for the others: top-dose activity, negative = inhibition, most hits filed as inhibitors; note: potency is the fitted concentration of half-maximal effect; nearly all actives have a fitted effect of over 55% in size
Target sequence (P10636 561-689 P618L limits assumed): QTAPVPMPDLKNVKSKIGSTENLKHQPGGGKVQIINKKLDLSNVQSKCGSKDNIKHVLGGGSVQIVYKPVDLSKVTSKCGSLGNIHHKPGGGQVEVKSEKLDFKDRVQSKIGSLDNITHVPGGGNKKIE
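Heparin (20 uM) drove fibril formation of recombinant tau K18 P301L, 15 uM unlabeled with 0.24 uM Alexa 594 label, for 6 hr at 37 C in 100 mM sodium acetate pH 7. Fluorescence polarization (555/632 nm) read 1 hr after 30 uM ThT.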
Tau fluor counter = counter-screen for tau fibril formation inhibitors. tau K18 P301L Alexa594 fluorescence, heparin fibrillization. Potency, µM (top dose mostly 57.7 µM), for inactives: top-dose activity change, negative = decrease. 0.93% of 280,000 active; note: potency is the fitted concentration of half-maximal effect; nearly all actives have a fitted effect of over 55% in size
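Human K18 P301L tau (15 uM unlabeled plus 0.24 uM Alexa 594-labeled, final) in 100 mM sodium acetate pH 7 was mixed with compound and 20 uM heparin and incubated 6 hr at 37 C.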
FBPA coupling cs = coupling enzyme interference in Giardia aldolase counter-screen; coupling enzyme system counterscreen, AmpLite Red fluorescence; activity change, negative = inhibition, % at 58.2 µM, hits read low; 0.67% of 290,000 active; AID 2472; in the data active = activity change below about -30%
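Activity here indicates interference with the coupling reaction, not aldolase inhibition. Compounds at 57.5 uM final met coupling enzymes for 10 min at RT; substrate and AmpLite Red detection followed, with a 525/598 nm fluorescence read after 20 min.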
Sfp PPTase inh = blocks B. subtilis Sfp PPTase activity; Biochemical Sfp PPTase activity, qHTS; Potency, µM, for the others: largest response in the series, negative = inhibition, actives largely listed as inhibitors; 3.5% of 310,000 active;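 note: the enzyme is Sfp with the accession as filed and its product quenches rhodamine fluorescence; potency is the fitted concentration of half-maximal effect; 0% = enzyme reaction without inhibitor and -100% = no enzyme wells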
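Reaction rates are the 30-min fluorescence difference (ex 525, em 598 nm) in wells containing 15 nM Sfp, 5 uM rhodamine-CoA and 12.5 uM BHQ-2-YbbR at pH 7.6 with 10 mM MgCl2.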
Tau fibril ThT = blocks human tau fibril formation measured by thioflavin T | 2.1% of 270,000 active | recombinant tau K18 P301L (four-repeat tau fragment), heparin-induced fibrillization, ThT fluorescence | Potency, µM (series often up to 57.4 µM), for the others: at the highest dose activity, negative = inhibition, hits mostly inhibitors | AID 1460; note: potency is the fitted concentration of half-maximal effect; nearly all actives have a fitted effect of over 55% in size
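Tau K18 P301L fragment (15 uM unlabeled plus 0.24 uM Alexa 594-labeled) in 100 mM sodium acetate pH 7 with compound, fibrillization induced by 20 uM heparin for 6 hr at 37 C. Thioflavin T (30 uM) added, fluorescence read after 1 hr (ex 450, em 510 nm).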
The depositor's hits bear a star; ? = inconclusive; · = not tested or not shown; ! = repeats disagree; [ ] = dose if it differs, or a comment. Unless noted, calls come from the whole dose curve; as a rule, active = well fitted curve in the direction sought with a large enough effect; inconclusive = small, poorly fitted or top-dose-only effect, or another doubt; inactive = no such curve, though single readings can be large; an effect the other way counts as inactive or inconclusive. Unless noted, % is set by controls: 0 for no effect and ±100 for the full control effect.

SMILES	Tau fibril FP	Tau fluor counter	FBPA coupling cs	Sfp PPTase inh	Tau fibril ThT
O=C(c1cc(-c2ccco2)nc2ccccc12)N1CCN(c2ccc(F)cc2)CC1	14%	-15%	-16	25µM*	-16%
Oc1ccccc1N1CCN(C(=S)NCCc2ccccc2)CC1	10%	-26%	-2	45µM*	?
Cc1cccc(NC(=O)CSc2ccc(-c3ccco3)nn2)c1C	-4%	-9%	-2	22µM*	-22%
CN1CC=C2C(C#N)=C(N)C(C#N)(C#N)C(c3ccsc3)C2C1 (stereo not drawn)	?	-18%	-18	2%	16µM*
CC[n+]1c(/C=C(\C)OC)sc2ccccc21	-6%	-16%	-2	-11%	?
CCC(C)c1ccc(OCC(=O)Nc2cccc3ccc(C)nc23)cc1 (stereo not drawn)	3%	-17%	·	·	-6%
Cc1nnc(SCc2cc(=O)c3ccccc3[nH]2)s1	-10%	-2%	·	·	2%
Cc1ccccc1OCCCn1c(-c2ccc(Cl)cc2)nc2ccccc2c1=O	-4%	1%	·	·	3%
Nc1cc(N2CCOCC2)c(Cl)cc1[N+](=O)[O-]	4%	5%	-1	12%	?
Cc1ccnc(SCC(=O)O)n1	5%	-2%	4	4%	0%
O=c1c(-c2ccc(F)cc2)nc2cnc(N3CCOCC3)nc2n1Cc1ccc(F)cc1	·	·	2	-7%	·
CCOc1ccc(N/C=C/C(=O)c2ccc(C)cc2)c([N+](=O)[O-])c1	-3%	-21%	3	20%	1.1µM*
CCn1c(C)c(CS(=O)(=O)c2ccccc2)[nH]c1=O	?	-18%	0	25µM*	?
C(=C\c1ccccc1)/C=N/Nc1nc2ccccc2s1	-6%	10µM*[quencher]	-3	-8%	?
CC(C)c1nc2sc3c(SCC(=O)NCc4ccco4)ncnc3c2c2c1CCC2	-5%	2%	-5	25µM*	-3%
Cc1noc(C)c1S(=O)(=O)NCCc1csc2nc(-c3ccc(F)cc3)nn12	?	-25%	·	·	0%
O=CC1=C(N2CCOCC2)/C(=C/c2ccc(Cl)cc2)CC1	-2%	-9%	1	-13%	?
C=CCSC1=C(C#N)C(c2ccccc2C)CC(=O)N1 (stereo not drawn)	-6%	-3%	2	?	-6%
COc1ccc(C(=O)NC(=S)Nc2ccc([N+](=O)[O-])cc2C)cc1OC	-4%	-22%	-1	56µM*	?
CC1=NN(c2ccc(C)cc2)C(=O)/C1=C/c1ccc(-c2cc([N+](=O)[O-])ccc2O)o1	·	·	-6	-18%	·
COc1ccccc1N1CCN(C(=O)c2ccc3c(c2)NC(=O)C(CSCc2ccccc2C)N3)CC1 (stereo not drawn)	·	·	-2	50µM*	·
CNc1ccc(/C=C(\CCC(=O)O)c2nc3ccccc3s2)cc1[N+](=O)[O-]	-16%	?	1	7%	3.2µM*
O=C1CCN(CCc2ccccc2)CCN1CCSc1ccccc1	·	·	0	-1%	·
COc1ccc(Nc2nc(-c3ccc(OC)cc3)c(CCC(=O)O)s2)cc1	-1%	-18%	5	12%	?
Cc1ccc(-n2c(C)cc(C(=O)CSc3nncs3)c2C)cc1	3%	-13%	-33*	?	?
CCSc1ncc(/C=N/Nc2ccc([N+](=O)[O-])cc2)n1C	-12%	?	1	-9%	0.89µM*
NC(=O)CC(NC(=O)c1ccccc1)c1ccc(NCc2ccc(F)c(F)c2)c([N+](=O)[O-])c1 (stereo not drawn)	·	·	0	12%	·
CN(C)c1ccc(C(=C2C=CC(=[N+](C)C)C=C2)c2ccc(N(C)C)cc2)cc1	16µM*	7.1µM*[quencher]	-58*	45µM*!	5µM*
O=C(Nc1nnc2n1CCS2)c1ccco1	·	·	3	56µM*	·
COCCn1c(N)c(S(=O)(=O)c2cccs2)c2nc3ccccc3nc21	-6%	-21%	-33*	-12%	-15%

Compound activity deposited in PubChem by National Center for Advancing Translational Sciences (NCATS).
